# Reference: PubChem BioAssay AID1159580 (chemical genetic matrix, 2015)
# Hit rate of the full screen: of about 5,500 compounds, about 2,000 (36%) were called active. About 18% were inconclusive and are not listed. Some of the results follow. Values without a mark were called inactive. Cut-off read from the data, not from the text of the source: active = normalized growth mostly below about 0.91 (no sharp cut-off); inconclusive = no clear call, values can overlap the other calls; inactive = mostly above about 0.92.
# Assay: chemical genetic growth profiling, strain panel (AID 1159580);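 note: tested at 20 µM; growth read once vehicle control cultures reached saturation at 30 °C; 1 = growth at the plate median or of vehicle wells; lower values mean less growth of the strain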
# Details: growth OD
smiles,measurement,setting,value
CC(C)(C)C1=NN(c2ccccc2)C(=O)C1,normalized growth,"S. cerevisiae deletion strains, locus YAL013W, strain DEP1, stronger effect = lower value",0.973
same,normalized growth,"S. cerevisiae deletion strains, locus YBR229C, strain ROT2, stronger effect = lower value",0.959
same,normalized growth,"S. cerevisiae deletion strains, locus YCL061C, strain MRC1, stronger effect = lower value",0.966
same,normalized growth,"S. cerevisiae deletion strains, locus YDL101C, strain DUN1, stronger effect = lower value",0.983
same,normalized growth,"S. cerevisiae deletion strains, locus YDL134C, strain PPH21, stronger effect = lower value",0.975
same,normalized growth,"S. cerevisiae deletion strains, locus YDR150W, strain NUM1, stronger effect = lower value",0.952
same,normalized growth,"S. cerevisiae deletion strains, locus YEL061C, strain CIN8, stronger effect = lower value",0.994
same,normalized growth,"S. cerevisiae deletion strains, locus YGR078C, strain PAC10, stronger effect = lower value",0.956
same,normalized growth,"S. cerevisiae deletion strains, locus YHR030C, strain SLT2, stronger effect = lower value",0.863
same,normalized growth,"S. cerevisiae deletion strains, locus YHR087W, strain rtc3, stronger effect = lower value",1
same,normalized growth,"S. cerevisiae deletion strains, locus YJR043C, strain POL32, stronger effect = lower value",1.01
same,normalized growth,"S. cerevisiae deletion strains, locus YJR075W, strain HOC1, stronger effect = lower value",0.939
same,normalized growth,"S. cerevisiae deletion strains, locus YKL190W, strain CNB1, stronger effect = lower value",0.956
same,normalized growth,"S. cerevisiae deletion strains, locus YLR039C, strain RIC1, stronger effect = lower value",0.666 (active)
same,normalized growth,"S. cerevisiae deletion strains, locus YLR058C, strain SHM2 (second series), stronger effect = lower value",0.972
same,normalized growth,"S. cerevisiae deletion strains, locus YLR085C, strain ARP6, stronger effect = lower value",0.637 (active)
same,normalized growth,"S. cerevisiae deletion strains, locus YLR262C, strain YPT6, stronger effect = lower value",0.707 (active)
same,normalized growth,"S. cerevisiae deletion strains, locus YML094W, strain GIM5, stronger effect = lower value",0.984
same,normalized growth,"S. cerevisiae deletion strains, locus YMR219W, strain ESC1, stronger effect = lower value",0.966
same,normalized growth,"S. cerevisiae deletion strains, locus YMR307W, strain GAS1, stronger effect = lower value",0.803
same,normalized growth,"S. cerevisiae deletion strains, locus YNL153C, strain GIM3, stronger effect = lower value",0.981
same,normalized growth,"S. cerevisiae deletion strains, locus YNL298W, strain CLA4 (second series), stronger effect = lower value",0.929
same,normalized growth,"S. cerevisiae deletion strains, locus YNL322C, strain KRE1, stronger effect = lower value",0.981
same,normalized growth,"S. cerevisiae deletion strains, locus YNR030W, strain Alg12, stronger effect = lower value",0.888
same,normalized growth,"S. cerevisiae deletion strains, locus YOL006C, strain TOP1, stronger effect = lower value",0.808
same,normalized growth,"S. cerevisiae deletion strains, locus YPL055C, strain LGE1, stronger effect = lower value",1.03
same,normalized growth,"S. cerevisiae deletion strains, locus YPL241C, strain CIN2, stronger effect = lower value",0.89
same,normalized growth,"S. cerevisiae deletion strains, locus YPR135W, strain CTF4, stronger effect = lower value",0.656
same,normalized growth,"S. cerevisiae strains, strain wild type, stronger effect = lower value",0.884 (active)
